Bioassay records (PubChem)
A selection: hits, their analogues and other compounds. The true share with any hit is near 15%.
SARS PLP yeast: inhibitors of SARS-CoV papain-like protease in yeast | S. cerevisiae expressing SARS-CoV PLpro, growth rescue | Potency, µM (doses to about 32.9 µM), for the others: top-dose activity, positive = growth rescue, actives largely listed as activators | actives 0.19% (n = 330,000) | AID 485353; calls by dose curve; also: potency is read from the fitted curve at half-maximal effect; 0% is about no effect; nearly all actives have a fitted effect of over 55% in size
Pf growth 96h: inhibits malaria parasite growth, 96 h | actives 6.9% (n = 320,000) | P. falciparum luciferase reporter growth, 96 h | AID 504834 | Potency, µM (doses to about 28.7 µM), for inactives: top-dose activity change, negative = inhibition, usual class: inhibitors; also: potency is read from the fitted curve at half-maximal effect; % is scaled to controls: 0 for no effect and ±100 for the full control effect
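Luminescence readout: decreased luciferase signal marks inhibited growth of reporter-expressing P. falciparum in infected red cells (2% hematocrit, 0.05% parasitemia final), exposed to compound two generations (96 h, 37 C, 5% CO2).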
HCV inh: blocks hepatitis C virus | Huh7.5.1 HCVcc-Cre infection, luciferase reporter, 44 h | Potency, µM (titrated, usually from 41.8 µM), for the others: top-dose activity change, negative = inhibition, hits mostly inhibitors | actives 3.4% (n = 340,000) | AID 651820; also: potency is read from the fitted curve at half-maximal effect; % is scaled to controls: 0 for no effect and ±100 for the full control effect
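HCVcc-Cre virus at an moi near 0.5 was added right after compound to cells cultured 4 h from seeding (1,000 cells/well). Luciferase activity was determined 44 h later, 15 min after substrate addition at RT.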
Sm TGR block: S. mansoni TGR enzyme inhibition; purified TGR, DTNB reduction, TNB absorbance 405 nm; Potency, µM (series often up to 114 µM), for inactives: at the highest dose activity change, negative = inhibition, hits mostly inhibitors; actives 3% (n = 360,000); AID 485364; also: potency is read from the fitted curve at half-maximal effect; % is scaled to controls: 0 for no effect and ±100 for the full control effect; nearly all actives have a fitted effect of over 60% in size
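First, TGR (20 nM dispensed) and NADPH were mixed with compound. Second, a 15 min room-temperature incubation followed. Third, further NADPH and then DTNB were added to start the reaction. Finally, TNB absorbance was monitored kinetically.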
Pf growth 48h: P. falciparum growth inhibition at 48 hours (one generation). P. falciparum luciferase growth in erythrocytes, 48 h. Potency, µM (highest dose often 28.7 µM), inactives show top-dose activity change, negative = inhibition, hits mostly inhibitors. actives 5.9% (n = 310,000). AID 504832; also: potency is read from the fitted curve at half-maximal effect; % is scaled to controls: 0 for no effect and ±100 for the full control effect
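Cell-based growth assay: transgenic P. falciparum expressing firefly luciferase, cultured in red cells within RPMI 1640 containing 0.5% w/v Albumax, 24 mM bicarbonate and gentamycin. A drop in luciferase activity indicates inhibition.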
HCMV inh: blocks human cytomegalovirus replication | HFF cells, HCMV-luciferase reporter, 72 h; active compounds read low | activity change, negative = inhibition, % at 57.5 µM | actives 4.5% (n = 410,000) | AID 1259415; in the data active = activity change below about -60%; inconclusive = no clear call, values can overlap the other calls; inactive = above about -39%; also: % is scaled to controls: 0 for no effect and ±100 for the full control effect
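Compounds were evaluated in HFFs infected with an HCMV luciferase reporter virus (MOI 1 PFU/cell). Luciferase in lysates collected 72 h post infection served as the replication measure.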
An asterisk follows results filed as active; i = inactive; ? = inconclusive; · = no result given; ! = not active in a repeat; [ ] = remark or other dose. Unless noted, calls follow the shape of the dose curve; as a rule, active = well fitted curve in the direction sought with a large enough effect; inconclusive = small, poorly fitted or top-dose-only effect, or another doubt; inactive = no such curve, though single readings can be large; an effect the other way counts as inactive or inconclusive.

SMILES	SARS PLP yeast	Pf growth 96h	HCV inh	Sm TGR block	Pf growth 48h	HCMV inh
COc1ccc(C(=O)c2oc3ccc(OC)cc3c2NC(C)=O)cc1	11%	-3%	?	-20%	-3%	-12
Cc1ccc(Cl)cc1NC(=O)c1ccc2nc(CCc3ccccc3)oc2c1	·	·	·	1%	·	-21
CCCCCC(=O)Nc1ccc(S(=O)(=O)Nc2nccnc2OC)cc1	1%	2.3µM*	18%	4%	-8%	42
COc1ccc(N2CCN(C(=O)c3cc4cc(Cl)ccc4[nH]3)CC2)cc1	0%	?	15%	-6%	?	19
Cc1ccc(C(=O)O/N=C(\N)c2nonc2N)cc1	-12%	?	-5%	-4%	84%	15
CC(=O)Oc1cc2oc(=O)cc(C)c2cc1Cl	0%	21%	13%	1%	19%	-36
CCOc1ccccc1NC(=O)CSc1nnc(CNC(=O)c2cc(OC)c(OC)c(OC)c2)o1	2%	?	?	-12%	14%	-18
COCCNC(=O)Cc1c(C)c2c(cc(C)c3c(C(C)(C)C)coc32)oc1=O	0%	?	?	-27%	0%[0.00184 µM]	-61*
COc1ccc(C(=O)NCS(=O)(=O)c2ccc(C)cc2)cc1	-8%	57%	1%	11µM*	-4%	-4
COc1ccc2nc3cccc(OC)c3nc2c1	-5%	?	-13%	20µM*	?	16
CN(c1ccccc1)S(=O)(=O)c1cccc(NC(=O)c2cc(=O)c3ccccc3o2)c1	-1%	10µM*	11µM*	-1%	?	-66*
Cc1c(CNCc2ccc(OC(C)C)cc2)c(C(=O)O)c(C)n1Cc1ccc(Cl)cc1	·	·	·	-15%	·	23
CCOC(=O)CC1(C)NC(=O)c2c(C)sc(C(=O)OCC)c2N1 (stereo unspecified)	4%	27%	-8%	-28%	0%	-4
CCOC(=O)C(CC)Sc1ncnc2c1c(-c1ccccc1)cn2-c1ccc(OC)cc1 (stereo unspecified)	·	·	·	5%	·	-17
CSCCC(NS(=O)(=O)c1cccc(C(F)(F)F)c1)C(=O)Nc1ccccc1N1CCCC1 (stereo unspecified)	0%	15µM*	-14%	2%	?	-5
COC(=O)c1c(C)c2c(C)cc3ccccn3c-2c1C(=O)OC	6%	·	10µM*	1%	8%	-13
CC1CN(C(NC(=O)c2ccccc2)C(Cl)(Cl)Cl)CC(C)O1 (stereo unspecified)	-2%	-25%	15%	20µM*	11%	7
COC(=O)c1cc(=O)n(-c2ccc(C(F)(F)F)cc2)[nH]1	8%	-5%	23%	17%	-23%	-15
S=c1nc(-c2ccccc2)n(Cc2ccco2)c2c1CCCC2	-4%	-5%	·	35µM*	-1%	·
Cc1ccc(NC(=O)c2nc[nH]c2C(=O)NCCCCNC(=O)c2[nH]cnc2C(=O)Nc2ccc(C)cc2)cc1	3%	·	20%	·	·	12
Cc1ccc(/C=N/NC(=O)c2nn(C)cc2Cl)cc1	-4%	122%	13%	2%	197%	39
COc1cc(Cc2cnc(N)nc2N)cc(OC)c1OC	-4%	2.1µM*!	6%	6%	1.5µM*	?
CC(=O)Nc1ccc(C(=O)CN2CCN(c3ccccc3)CC2)cc1	2%	-11%	-15%	14µM*	-38%	0
Cc1cccc(C)c1NC(=O)COC(=O)c1cc[n+]([O-])cc1	-6%	14%	20%	?	8%	11
CSCSC1=C(C#N)C(c2ccc(Cl)cc2)C(C(C)=O)=C(C)N1 (stereo unspecified)	-13%	?	-26%	-21%	?	·
SMILES	SARS PLP yeast	Pf growth 96h	HCV inh	Sm TGR block	Pf growth 48h	HCMV inh
OCCC1CN(C2CCC2)CCN1Cc1ccc(F)c(F)c1 (stereo unspecified)	?	12µM*	16%	-17%	-1%	7
CC(C)CCNC(=O)c1c(N)n(Cc2ccc3c(c2)OCO3)c2nc3ccccc3nc12	-4%	12µM*	2%	-25%	·	-34
Cc1ccc(S(=O)(=O)N2CCN(CC(=O)NC3CCCc4ccccc43)CC2)c(C)c1 (stereo unspecified)	-21%	·	?	-4%	-29%	-24
CSc1ccccc1NC(=O)CN(C)CC(=O)NCc1ccccc1	-4%	35%	22%	0%	i	-84*
COc1ccc(OC)c(S(=O)(=O)N2CCCc3ccccc32)c1	-3%	-6%	0%	1%	6%	-102*
Cc1cc(C(=O)COC(=O)c2cc(Cl)c(O)c(Cl)c2)c(C)n1C	1%	16%	-2%	50µM*	-5%	2
O=C1NC(=O)C2(CCCc3ccc(N(CCCl)CCCl)cc32)N1 (stereo unspecified)	·	·	?	·	·	-81*
O=C(NC(Cc1c[nH]c2ccccc12)C(=O)N/N=C/c1cccnc1)c1cccs1 (stereo unspecified)	1%	0%	13%	15%	-27%	-78*
Cc1cccc(C(=O)N[C@@H]2c3ccccc3C[C@@H]2O)n1	·	·	7%	·	·	5
COc1ccc(-c2cnc(C)o2)cc1S(=O)(=O)Nc1ccc(F)cc1F	·	·	·	-3%	·	18
O=C(CN1C(=O)NC(c2ccccc2)(c2ccccc2)C1=O)N1CCN(c2ccccc2F)CC1	1%	?	?	-14%	13µM*	-32
Nc1cc(N)cc(C(=O)c2ccccc2)c1	·	·	·	·	·	31
COc1ccccc1CNC(=O)c1ccc2c(c1)N(Cc1cc(C)ccc1C)C(=O)c1ccccc1S2	·	·	·	5%	·	-25
O=C1C=C2C=C[C@@H]3CC2(O1)[C@H]1CCCCN31	·	?	?	?	?	-94*
O=C1CC(c2ccccc2)=Nc2ccccc2N1	-5%[6.58 µM]	42%	3%	-8%	·	-11
Cc1ccc(/C=C/c2onc(C)c2S(=O)(=O)N2CCC(C(=O)NCc3ccc(OC(C)C)cc3)CC2)cc1	·	·	·	-3%	·	7
